Pf growth 96h = P. falciparum growth inhibition at 96 hour, primary screen for plastid delayed-death inhibitors; P. falciparum luciferase reporter growth, 96 h; Potency, µM (titrated, usually from 28.7 µM), usual class: inhibitors; actives 6.9% (n = 320,000); AID 504834
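Plates of compound plus infected erythrocytes (2% hematocrit, 0.05% parasitemia final) incubate 96 hours, 37 C, 5% CO2. Detection reagent added; reduced luminescence from the parasites' luciferase reporter flags inhibition.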
Pf growth 48h = inhibits P. falciparum growth in the first generation, 48 h | P. falciparum luciferase growth in erythrocytes, 48 h | actives 5.9% (n = 310,000) | AID 504832 | Potency, µM (doses to about 28.7 µM), usual class: inhibitors
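Read-out is firefly luciferase luminescence from an integrated reporter in P. falciparum, so falling signal marks reduced parasite growth. Infected erythrocytes were at 2% hematocrit and 0.1% parasitemia (final) in Albumax-supplemented RPMI 1640.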
HCV inhibitor = HCV inhibition; Huh7.5.1 HCVcc-Cre infection, luciferase reporter, 44 h; Potency, µM (top dose mostly 41.8 µM), hits mostly inhibitors; actives 3.4% (n = 340,000)
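Compounds are dispensed onto cells plated 4 h earlier at 1,000 per well, with HCVcc-Cre virus (about 0.5 moi) added next. Following 44 h of culture, luminescent signal is measured for 15 sec after 15 min with substrate at room temperature.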
AMA1 RON2 block = disrupts binding of P. falciparum AMA1 to RON2; AlphaScreen AMA1-biotinylated RON2 peptide binding; AID 720542; actives 0.2% (n = 360,000); Potency, µM (series often up to 58.2 µM), usual class: inhibitors; note: nearly all actives have a fitted effect of over 45% in size
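AMA1 (3D7) with his tag at 25 nM final met compounds first, then biotinylated RON2 peptide at 25 nM; detection used donor plus acceptor beads, 10 µg/mL apiece, read by AlphaScreen after 30 min at room temperature.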
Large screens that a line does not name were inactive; ! = a repeat was not active. Shown are actives, neighbours in structure and some others; about 11% of the full set was active somewhere. Calls come from the whole dose curve; as a rule, active = well fitted curve in the direction sought with a large enough effect; inconclusive = small, poorly fitted or top-dose-only effect, or another doubt; inactive = no such curve, though single readings can be large; an effect the other way counts as inactive or inconclusive.

c1ccc2c(c1)OCC(C1=NCCN1)O2 (stereo not given)	Pf growth 96h 4.78µM!, Pf growth 48h inconclusive
COc1ccc(-c2[nH]c3ccccc3c2SCCNC(=O)c2cc3ccccc3oc2=O)cc1	Pf growth 96h 9.28µM
C(=N\N1CCN(c2ccccn2)CC1)/c1cccc2ccccc12	HCV inhibitor inconclusive, AMA1 RON2 block 14µM
COC(=O)[C@@]1(Sc2ccc(C)cc2)CC(=O)N(C(=O)c2ccccc2)[C@@H]1c1ccccc1	none (no result: Pf growth 96h, Pf growth 48h, HCV inhibitor)
Cc1ccc(CNC(=O)Cn2c(=O)c3sccc3n(Cc3ccc([N+](=O)[O-])cc3)c2=O)cc1	none
C/C(=N\NC(=O)CN1CCN(S(=O)(=O)c2ccc(C)cc2)CC1)c1ccncc1	Pf growth 96h inconclusive
Cc1ccccc1NC(=O)c1ccc(S(=O)(=O)N2CCCC2)cc1	none
O=Cc1sc(N2CCOCC2)nc1-c1ccccc1	none (no result: HCV inhibitor, AMA1 RON2 block)
C(=N\Nc1nc(Nc2ccccc2)nc(N2CCOCC2)n1)/c1c[nH]c2ccccc12	Pf growth 96h inconclusive, Pf growth 48h inconclusive, HCV inhibitor 3.5µM
CCOc1ccccc1N1CC(C(=O)N(CC)CC(=O)Nc2ccc3c(c2)OCCO3)CC1=O (stereo not given)	Pf growth 48h inconclusive
C=CC[n+]1ccc(/C=C2\C=Cc3cc(C)ccc3N2CC)c2ccccc21	Pf growth 48h inconclusive, HCV inhibitor 2.5µM, AMA1 RON2 block inconclusive
COC(=O)c1cccnc1Oc1ccccc1	Pf growth 96h 0.66µM, Pf growth 48h inconclusive
O=C(COc1ccc2ccccc2c1)N1CCN(Cc2c[nH]c3ccccc23)CC1	Pf growth 96h 3.3µM, Pf growth 48h 12µM, HCV inhibitor inconclusive
CCN1CCN(C(=S)Nc2ccsc2C(=O)OC)CC1	Pf growth 96h inconclusive
COc1ccc(N2CCc3c(C)nc4c(OC)cc(OC)cc4c32)cc1	Pf growth 96h inconclusive, Pf growth 48h inconclusive, HCV inhibitor 13µM
Cc1ccc(C(=O)c2c3ccc(C(F)(F)F)cc3[n+]([O-])n2CCCN)cc1	Pf growth 96h inconclusive, Pf growth 48h inconclusive, HCV inhibitor inconclusive
COc1ccc(C(=O)NC(=S)NCc2cccnc2)cc1Br	HCV inhibitor inconclusive
CC1=C(C#N)C(c2cccnc2)C2=C(CC(c3ccc(Cl)cc3)CC2=O)N1 (stereo not given)	Pf growth 96h 6.6µM (no result: Pf growth 48h)
COc1cc(NC(=O)C2CC(c3c(F)cccc3Cl)=NO2)c(OC)cc1Cl (stereo not given)	Pf growth 96h 10µM, HCV inhibitor inconclusive
CCOC(=O)c1ccc(Nc2nc(C(=O)OCC)nc3ccccc23)cc1	Pf growth 48h 9.3µM, HCV inhibitor inconclusive
CCS(=O)(=O)NCCc1cc2c(OC)ccc(OC)c2[nH]c1=O	Pf growth 96h 2.1µM
COc1cc(C2C(C#N)=C(N)Oc3cc(N)ccc32)cc(OC)c1OC (stereo not given)	Pf growth 96h inconclusive
CCCC(=O)OC[C@@H](OC(=O)CCC)[C@@H](OC(=O)CCC)[C@H](Cn1c2nc(=O)[nH]c(=O)c-2nc2cc(C)c(C)cc21)OC(=O)CCC	Pf growth 96h 12µM, Pf growth 48h inconclusive (no result: HCV inhibitor, AMA1 RON2 block)
CC(C)NC(=S)N/N=C/c1cc(Br)ccc1O	Pf growth 96h 1.7µM, Pf growth 48h 2.1µM, HCV inhibitor inconclusive
COc1cc(NC(=O)COc2ccc(-n3ccnc3)cc2)cc(OC)c1	Pf growth 96h inconclusive, HCV inhibitor inconclusive
COc1cc(CNCC(C)C)cc(Br)c1OCC(=O)Nc1ccccc1	Pf growth 96h 10.4µM, Pf growth 48h 9.28µM, HCV inhibitor inconclusive
Oc1ccc(Cl)c(CN2CCN(c3ncc(Cc4ccccc4)cn3)CC2)c1	none (no result: Pf growth 96h, Pf growth 48h, HCV inhibitor)
c1ccc(CCNc2nc(-c3ccccn3)nc3ccccc23)cc1	Pf growth 96h 1.7µM, Pf growth 48h 1µM, HCV inhibitor 2.8µM
O=C(O)c1cccnc1C(=O)O	HCV inhibitor 0.71µM
CCn1c(CC(=O)Nc2ccccc2)nnc1SCC(=O)NC1CCCC1	Pf growth 96h inconclusive
CCOC(=O)C1=CCC(c2cc3ccccc3[nH]2)NC1 (stereo not given)	none (no result: Pf growth 96h, Pf growth 48h, HCV inhibitor)
CCn1ccnc1CN(C)C(=O)CC1C(=O)NCCN1Cc1c(F)cccc1Cl (stereo not given)	Pf growth 96h 10.4µM

Compound activity from PubChem BioAssay.
